Hits are enriched below; roughly 2.4% of the tested compounds scored in any of these assays.
A3A deaminase: blocks human APOBEC3A ssDNA deamination | recombinant A3A, FAM/TAMRA ssDNA deamination fluorescence | inhibition, % at 20 µM | 330,000 tested, 0.41% active | AID 493011;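 active = at least 40% inhibition at 20 µM here, with at most 30% in a related deaminase screen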;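 note: plate controls were A3A with DMSO for no effect and wells lacking A3A enzyme for full effect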
ADAM10 inh: inhibitors of human ADAM10. inhibition, % at 7 µM. recombinant ADAM10, EDANS/DABCYL FRET peptide cleavage, 3 h. O14672. AID 720582. 370,000 tested, 0.62% active;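 active = inhibition above a per-campaign cutoff equal to the mean of compounds falling between control-based bounds plus 3 SD, cut at about 20% in these data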;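 note: 0% = DMSO wells while the 100% control is not disclosed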
ADAM17 inh: inhibitors of human ADAM17; AID 720648; inhibition, % at 6.95 µM; 370,000 tested, 0.83% active; recombinant ADAM17, EDANS/DABCYL FRET peptide cleavage; P78536;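 active = inhibition above the mean of compounds lying between control limits plus 3 SD, set per campaign, cut at about 8.5% in these data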;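 note: 0% = DMSO-only wells as the low control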
Target sequence (P78536 215-824 limits assumed): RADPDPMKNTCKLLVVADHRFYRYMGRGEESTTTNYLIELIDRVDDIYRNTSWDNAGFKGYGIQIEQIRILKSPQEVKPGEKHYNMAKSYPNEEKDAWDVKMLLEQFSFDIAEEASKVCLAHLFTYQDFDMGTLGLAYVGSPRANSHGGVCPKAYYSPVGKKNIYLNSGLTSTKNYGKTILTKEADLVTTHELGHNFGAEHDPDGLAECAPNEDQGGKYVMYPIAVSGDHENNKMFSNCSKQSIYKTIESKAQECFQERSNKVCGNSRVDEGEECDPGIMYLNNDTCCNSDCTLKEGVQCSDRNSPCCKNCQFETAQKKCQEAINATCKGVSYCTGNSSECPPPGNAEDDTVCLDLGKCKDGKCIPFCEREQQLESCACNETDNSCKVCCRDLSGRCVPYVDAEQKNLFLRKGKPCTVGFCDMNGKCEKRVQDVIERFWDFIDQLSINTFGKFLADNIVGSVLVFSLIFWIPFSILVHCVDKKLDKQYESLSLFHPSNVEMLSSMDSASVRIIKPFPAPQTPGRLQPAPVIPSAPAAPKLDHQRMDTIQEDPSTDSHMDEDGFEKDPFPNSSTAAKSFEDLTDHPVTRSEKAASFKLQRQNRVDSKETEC
NRP1-CendR mod: alters CendR peptide binding to human NRP-1; 360,000 tested, 0.85% active; AID 602438; inhibition, % at 25 µM; FAM-RPARPAR peptide binding to NRP-1, fluorescence polarization;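 active = inhibition or corrected inhibition above about 18%, plus a signal ratio from 0.5 to 1.5, limit read from the data, passing the limit was not always enough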
APOBEC3G inh: inhibitors of human APOBEC3G DNA deaminase | Q9HC16 | recombinant A3G, ssDNA deamination FAM/TAMRA fluorescence | inhibition, % at 20 µM | 330,000 tested, 0.28% active | AID 493012;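 active = inhibition of at least 40% at 20 µM, with no more than 30% in the related APOBEC3A deaminase screen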;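 note: plate controls were DMSO wells with A3G for no effect and wells lacking A3G enzyme for full effect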
APOBEC3A confirm: confirmation of human APOBEC3A DNA deaminase inhibitors; AID 493151; shares compounds with A3A deaminase; 1,400 tested, 63% active; inhibition, % at 20 µM; recombinant A3A, ssDNA deaminase UDG fluorescence assay;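 active = inhibition reaching a set limit, 80% of the first screen's cutoff, at 20 µM in any replicate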;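 note: plate controls were DMSO wells with A3A for no effect and wells lacking A3A enzyme for full effect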
UDG ctr A3A: counter-screen for APOBEC3A inhibitors: UDG; 1,000 tested, under 10 active; UDG counterscreen, FAM/TAMRA uracil oligo fluorescence; shares compounds with A3A deaminase; inhibition, % at 20 µM; call rule not given here
Active calls of the source: *; nt = no result given.

SMILES	A3A deaminase	ADAM10 inh	ADAM17 inh	NRP1-CendR mod	APOBEC3G inh	APOBEC3A confirm	UDG ctr A3A
COc1ccccc1-c1noc(CCC(=O)NC2CCCC2)n1	45*	4	-3	11	-10	1	0
COC(=O)CCCCCCCCCC[N+]1(C)CCCCC1	44*	9	4	1	22	85*	2
CCn1c(=O)c(C(=O)CN2CCN(S(=O)(=O)c3ccc(C)cc3C)CC2)c(N)n(Cc2ccccc2)c1=O	44*	15	7	-13	7	2	nt
N#C/C(=N\Nc1ccccc1Cl)C(=O)c1ccccc1	-2	-9	-4	4	-1	nt	nt
COC(=O)CCC(=O)Nc1ccccc1C(N)=O	1	-3	-6	0	0	nt	nt
O=c1cc(CCl)nc2sc3ccccc3n12	63*	-15	-5	-10	26	34*	-3
CCOC(=O)c1c(NC(=O)Cn2nc(C(F)(F)F)cc2C)sc(C)c1C	45*	-1	0	2	-6	1	4
CN(C)c1cccc(-c2ccnc(N3CCC(C(N)=O)CC3)n2)c1	nt	-12	-4	nt	nt	nt	nt
CC(C)CN(C(=O)CC(C)c1ccccc1)c1c(N)n(Cc2ccccc2)c(=O)[nH]c1=O (stereo not given)	70*	-12	-3	11	20	11	nt
Cc1ccccc1N1CC(C(=O)Nc2nnc(SCC(=O)Nc3nccs3)s2)CC1=O (stereo not given)	48*	-1	-2	-47	-10	9	6
COC(=O)C1=C(C)N(Cc2ccccc2)C(=NCC(C)C)N[C@H]1c1ccccc1	64*	nt	nt	nt	14	58*	-2
COc1cc2c(c(OC)c1OC)C1(CCCCC1)CC2NCC=C(C)C (stereo not given)	nt	-7	-5	nt	nt	nt	nt
CCN1/C(=C/c2ccc3cc(C)ccc3[n+]2CC)Sc2cc(C)c(C)cc21	57*	1	1	-213	19	80*	nt
CCc1n(CC(O)COCC2CC=CCC2)c2ccccc2[n+]1C (stereo not given)	62*	0	-6	-1	27	70*	-2
C[C@H]1COc2cc(N3CCOCC3)ccc2S(=O)(=O)N1	nt	-14	-8	nt	nt	nt	nt
CN(Cc1ccccc1)C1=CC(=[N+]2CCCCC2)CC(C)(C)C1	68*	6	2	1	20	73*	-2
CCCCNC(=O)NS(=O)(=O)c1ccc(NC(=O)CSc2nnc(-c3ccc(Cl)cc3)n2N)cc1	nt	-5	-3	nt	nt	nt	nt
Cc1cccc2nc(-c3ccccc3)c(-c3ccc(CN4CCC5(CC4)CNc4ccccc45)cc3)nc12	nt	-6	-2	nt	nt	nt	nt
C[C@H]1C2CC(OC(=O)Nc3cccc(Cl)c3)C(C2)[C@H]2CCCCN21 (stereo not given in full)	nt	-5	-7	nt	nt	nt	nt
N#Cc1ccc(CN2CCN(C(=O)Cn3nc(C(N)=O)c4ccccc4c3=O)CC2)cc1	58*	-2	0	8	6	25	nt
Cc1n(CC(O)COCc2ccccc2)c2ccccc2[n+]1C (stereo not given)	59*	0	-4	-3	16	71*	-2
N#CCCCc1cn(-c2cccc(-c3noc4c3C(=O)N(CC(=O)N3CCOCC3)CC4)c2)nn1	nt	1	-1	nt	nt	nt	nt
CN1CCC(N[C@@H](Cc2c[nH]c3ccccc23)C(=O)NCCCc2ccccc2)(C(=O)NCCc2c[nH]c3ccccc23)CC1	nt	6	1	nt	nt	nt	nt
O=c1[nH]c(=S)[nH]c2c1C(c1ccc(Cl)c(Cl)c1)OC(CCc1ccccc1)C2 (stereo not given)	nt	0	-2	-14	nt	nt	nt
C[C@@H]1CN([C@H](C)CO)C(=O)c2cc(NC(=O)Nc3ccccc3)ccc2O[C@@H](C)CCCCO[C@H]1CN(C)S(C)(=O)=O	nt	-1	-2	nt	nt	nt	nt
O=C(Nc1cccc(S(=O)(=O)C(F)F)c1)c1ccc(S(=O)(=O)N2CCCC2)cc1	-1	9	-2	4	-2	nt	nt
CS(=O)(=O)c1ccc2nc(N)sc2c1	-2	-6	-6	-4	-5	nt	nt
Cc1ccc(S(=O)(=O)N2CCC(=O)N(C(COCc3cccc(Cl)c3)C(C)C)CC2)cc1 (stereo not given)	-1	8	-3	6	-7	nt	nt
